# Source: the supplement of paper PMC12632987
# B1: GBRAPL2_53_7350 (protein)
# chain: MYVIEIAHPDKETLAKAIEAIFDKLIEAGVEAKITVTLEDGTVIKLEGSLEEQKKKAVALAKETNVLVEIELPDSAKEVVEELEDIALKEGATVSVEKLE
# B2: GBRAPL2_175_7334 (protein)
# chain: SALDELLARLAALLDELSERADDETADLLDAAMALLELEGAAAAARVAELLREAAELAADNPRLRAALEELARAAALIAEGAAPEEVQAELDRAAALLAE
# B3: GBRAPL2_53_7346 (protein)
# chain: MKKVDIAHPDKEKLAKTLEEIFKILEENGVKAKVTVTTEDGNVIVLEGDLEEIREKTVKLAKETEVLVEIELPDDAEETVEKIIDVALKNGATVSVDGLE
# B4: GBRAPL2_53_7343 (protein)
# chain: MIEVDIAHPDKEVMAAAVEAVFDILERAGVEARVTVTKEDGTVVELEGPLEEVRAQAVALAKATEVLVRIELPDEAEEVVEEIEDEALAKGATVSVERIP
# B5: GBRAPL2_53_7355 (protein)
# chain: MVEIDIGHPDKEVMVKALEEVFDLIEKAGAEVEVIVTKEDGTVIKLTGSVEEIREKVIALAREQPILVTILLKEKNEKLVEEMVDAALKAGATVSVEELP
# B6: GBRAPL2_175_7329 (protein)
# chain: SERDELIKRLAELLEKLAEEVDGEASDLLLAAAALLEEEGIEAAKRVAELLKEAAKEIEGNEKLKKAAEALAEAAKLLAEGAPAEEVQKKLEEAEKLLKE
# B7: GBRAPL2_175_7340 (protein)
# chain: SAYEALLKEIIKLLLELSEKANDEVSDLLDAAAAVLETDGLAAAGRAAALVAEASKEAADNPQLQAALAKLAAALKALAAGAAPEEVEKLLKEAKAITKK
# B8: GBRAPL2_53_7356 (protein)
# chain: MLELEIAHPDKEIMAKAVEEIFNLLKEENVEAEVTVTTENGEVIKLTGDIEEIKKKVVELAKKQPILVSIKLPDSAEEVVEKMEDIALELGATVSVSRLE
# B9: GBRAPL2_151_7325 (protein)
# chain: SELDELLKKLKELLERLEKLVKEAAKEKPEYETTLETLVGGAEADLLLAEEAENDEEKRRHLKEAAELIRDAAEEIAKITGKEEAKKLAEEAKKLLKELE
# B10: GBRAPL2_53_7354 (protein)
# chain: MIAIEIGHPNKEVMVEALKKVFEIIKKAGEKVEVEVTLEDGTVIKLEGSVEEIEEKVLELAKKQPILVTIYLPEKNEELVEEIEDAALEAGATVSVEELP
# B11: GBRAPL2_151_7326 (protein)
# chain: SELERLLEKLKELLEKLEKLVEEAAKKDPSHEIELETLVGGAEADLLLAEEAPNDEEKRRFLKEAAELIKDAAELIAKITGSEEAKKLAEEAREILKELE
# B12: GBRAPL2_175_7337 (protein)
# chain: SLEDEVLEALIEALELLSEKADDEVSDLLDAAMALLETDGRAALPRVAELLKKASEEAKDNPELSALLEELAAAAKEFAEGGDLEEILKKAKEIIKKIKA
# B13: GBRAPL2_53_7349 (protein)
# chain: MYEVEIAHPDKEVLAAAIEAIFDKIEEAGVEAEVEVTLEDGTVIKLEGPIEEQKEEAVALAKETDVLVTIKLPDEAEELVEELEDIALEKGATVSVEKLE
# B14: GBRAPL2_175_7341 (protein)
# chain: AAYEKLLKEIIELLDELAEKADDEVSDLLEAAAAVLETDGLAGAGRAAKLVAEAAKEAADNPKLQAALKEVAAALKAIADGAAPEEVEKLLKKAKAILKE
# B15: GBRAPL2_175_7331 (protein)
# chain: SATEEALKRIAELLERLAERLDGEASDLLLAAAALVEQQGVAAAARAAELVKEAAKLVADDPRLRAALEELAAALKLLAAGAAVEEVQAEIDRAEALLEA
# B16: GBRAPL2_53_7348 (protein)
# chain: MYVVEIAHPDRDVLAAAIEAVFDLIEEAGVEAEVTVTLEDGTVIKLEGPISEVKERAVALAKETDVLVEIKLPDEAEEVVEELEDIALEKGATVSVEKLE
# B17: GBRAPL2_53_7351 (protein)
# chain: MYRVLIGHPDKEVMVKALEKVFEILEEAGVEAKVKVTKEDGTVIELEGPIKEIKEETLKLAKEQPILVEIELPDEAEEVVEKIVDAALEAGATVSVEKVE
# B18: GBRAPL2_175_7336 (protein)
# chain: SLKDEVLAALIEALELLAEKANDEVQDLLEAAMALLEVDGESALPQVAKLLEEAAKEAKDNPELQKLLKELAAAAKEAAEGGDLEEILARAQAIIKEIKA
# B19: GBRAPL2_43_7342 (protein)
# chain: MTEIEKKAIEEAREALEEKLDLDGVKEYEEEVEIRKEGDRTIAIVKATSKETGKEYYAVAVYDKNGELLVVVVSSDLERALKAAEDLIELGERDTYVLLP
# B20: GBRAPL2_175_7327 (protein)
# chain: SEMEELIKRLVELLLRLAEKLDGLASDLLLAAAALLEEEGVDAAKRAAELVKEAAKEIKDNPKLKAAAEELARALKLIAEGAPPEEVKKELEKAEKLLEE
# B21: GBRAPL2_175_7333 (protein)
# chain: SARQELVKRIRDLLLKLAEKADDETQDLLLAAAALLEEGGEENLKRALELVKEAAKEEKNDATLQQAAAELAAALALLIEGKPVEEAQKEIDAAAKLLAK
# B22: GBRAPL2_175_7339 (protein)
# chain: AAYEKLLAEIIELLLEIAEKANDEVSDLLEAAAAVLETDGLAGAERAARLVKEAAEEAKDNPQLQEALKLIAEALKALAAGAAPEEVKKLLDKAKEVLKK
# B23: GBRAPL2_151_7324 (protein)
# chain: SELEKLLKELKKLLEELEKLVKEASEKYPEYSIELETLAGGAEADILLAEEAKNDEEKRKYLKRAAELIADAAKLIAEITGDERAKKLAEEAKKILKELE
# B24: GBRAPL2_175_7335 (protein)
# chain: SKKEEAIKKLIEALELLAEKANDEVQDLLEAAAAVLELDGESGIEQAAKIVKQAAKDAKDNPELQKLLKELAKALKLLAEGGDIEEVIKKAEKIIKELKK
# B25: GBRAPL2_53_7347 (protein)
# chain: MIEIDIAHPDKEVMAETLEEIFDVLKKAGVEAKVTVTTENGEVIVLEGDLDEIKEKVVELAKKTNILVTIELPEDAEEVVEEIIDIALEKGAAVSVDGLE
# B26: GBRAPL2_175_7338 (protein)
# chain: AARAALLARIIELLDELAERADDEVADLLDAAAAVLEEEGEAGAERAARLVAEAAREAADDPRLRAALEAVAAALAALAAGAAPAEVQALLDEAEAILAE
# B27: GBRAPL2_175_7330 (protein)
# chain: SALEELLKRLAELLEELAEKLDDEASDLLLAAAALIEQDGVAAAKRAAELVKEAAKKVKDNPKLQAALEELAAALELIAAGKAPEEVKAELEKAEALLKE
# B28: GBRAPL2_53_7344 (protein)
# chain: MIEVDIAHPDKEVMAKAVEAVFDILEEAGVEAEVEVTKEDGTVERLRGPLEEVREKAVKLAKETEVLVTIRLPDSAEEVVEKIEDEALKHGATVSVKRLE
# B29: GBRAPL2_53_7345 (protein)
# chain: MIVVDVAHPDKEVMAEAVEAIFDILEENGVEAKVTVTLEDGTVVELEGPLDEVRKKAVELAKKSEVLVEIELPDSAEETVEKLEDVALEKGATVSVERIP
# B30: GBRAPL2_151_7323 (protein)
# chain: SELEKLLKEAKKLLKKLEKLVKEAAKKDPKYETELETLVGGAEADLILAEEAKNDEEKREHLKRAAELIADAAELIAKITGSEEAKKLAEEAKELLKKLE
# B31: GBRAPL2_175_7332 (protein)
# chain: SAREELVKRLAELALRLAEKADDETEDLLLAAAALLEEGGEENLKRAAELIKEAAKEIKDDERLKKAAAELAEAAELLIAGEDVEKAEEELRKAEELLEK
# B32: GBRAPL2_53_7353 (protein)
# chain: MIEVDIAHPDPEVMARALEKIFDIIKEAGQKVTVTVTTEDGTVITLTGDIDTIRAETVALAKQQPILVRIELEEEDEEVAEKVVDAALEEGATVSVERVE
# Target: GABARAPL2, P60520
# Sequence (P60520 whole entry, the tested form may be a part): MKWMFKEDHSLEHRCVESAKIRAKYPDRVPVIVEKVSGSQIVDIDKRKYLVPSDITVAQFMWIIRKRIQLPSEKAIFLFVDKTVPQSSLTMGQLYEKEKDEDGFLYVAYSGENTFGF
# Experiment: median log2 fold change of GCK-ALFA target abundance (FLAG IP / Myc IP barcode read proportion) (log2 ratio); each designed protein is fused to an ALFA-tag nanobody in HEK293 cells to bring the named protein to FLAG-tagged glucokinase (GCK); Myc marks an untargeted standard; higher = target protein stabilised (more abundant)
# Settings: target protein: 3xFLAG-MCP-GCK-ALFA reporter; HEK293 landing pad (RPLP)
# Summary of the method: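 The readout is target abundance, the per-binder median log2 ratio of FLAG to Myc barcode read proportions. It came from HEK293 landing-pad cells carrying a recombined ALFA-nanobody-fused binder library, induced with 2 μg mL^−1 doxycycline and transfected with a plasmid for a FLAG-tagged target and a Myc-tagged standard. After 48 h, lysates were immunoprecipitated with anti-FLAG and anti-Myc, and circular RNA barcodes were reverse transcribed, amplified and sequenced. Each barcode needed a proportion of at least 10^−7 in both replicates and each binder at least 3 barcodes per replicate, a pseudocount of 10^−6 was added, and the replicates were pooled.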
row,Binder,median log2 fold change
1,B1,0.177
2,B2,0.086
3,B3,0.2
4,B4,0.199
5,B5,0.379
6,B6,0.194
7,B7,0.217
8,B8,0.229
9,B9,0.129
10,B10,0.166
11,B11,0.164
12,B12,0.0611
13,B13,0.0915
14,B14,0.142
15,B15,0.0704
16,B16,0.152

row,Binder,median log2 fold change
1,B17,0.157
2,B18,0.166
3,B19,0.125
4,B20,0.118
5,B21,0.119
6,B22,0.22
7,B23,0.242
8,B24,0.0436
9,B25,-0.185
10,B26,-0.358
11,B27,0.207
12,B28,0.23
13,B29,0.0792
14,B30,0.39
15,B31,0.136
16,B32,0.275
